# In PMC4151992:
# Tests used:
# Experiment in all cases: cross-link between two proteins
# [1] = target: Small ribosomal subunit protein eS1A (UniProt P33442)
# [2] = target: Small ribosomal subunit protein eS4A (UniProt P0CX35)
# [3] = target: Small ribosomal subunit protein eS6A (UniProt P0CX37)
# [4] = target: Small ribosomal subunit protein eS7A (UniProt P26786)
# Chain of Small ribosomal subunit protein eS7A (P26786 whole entry): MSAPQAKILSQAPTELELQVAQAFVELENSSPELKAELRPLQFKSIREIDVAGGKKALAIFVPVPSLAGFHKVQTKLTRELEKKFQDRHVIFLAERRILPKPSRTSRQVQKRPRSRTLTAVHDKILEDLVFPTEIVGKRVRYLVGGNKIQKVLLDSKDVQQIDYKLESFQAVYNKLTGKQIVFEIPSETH
# Chain of Small ribosomal subunit protein eS1A (P33442 whole entry): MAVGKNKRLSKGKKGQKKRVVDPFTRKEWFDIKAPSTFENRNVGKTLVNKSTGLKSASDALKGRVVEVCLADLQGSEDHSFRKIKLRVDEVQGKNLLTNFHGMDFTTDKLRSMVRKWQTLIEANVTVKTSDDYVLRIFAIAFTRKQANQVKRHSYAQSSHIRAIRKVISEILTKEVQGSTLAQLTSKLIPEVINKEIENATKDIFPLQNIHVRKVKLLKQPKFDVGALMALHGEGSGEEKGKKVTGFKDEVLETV
# Chain of Small ribosomal subunit protein eS6A (P0CX37 whole entry): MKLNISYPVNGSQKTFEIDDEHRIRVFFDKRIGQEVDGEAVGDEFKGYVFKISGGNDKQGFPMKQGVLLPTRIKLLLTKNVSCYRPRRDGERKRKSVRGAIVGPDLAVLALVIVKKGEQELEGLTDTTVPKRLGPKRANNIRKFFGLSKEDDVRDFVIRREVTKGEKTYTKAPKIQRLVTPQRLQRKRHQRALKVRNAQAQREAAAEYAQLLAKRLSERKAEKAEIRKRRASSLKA
# Chain of Small ribosomal subunit protein uS8A, P0C0W1 (P0C0W1 whole entry): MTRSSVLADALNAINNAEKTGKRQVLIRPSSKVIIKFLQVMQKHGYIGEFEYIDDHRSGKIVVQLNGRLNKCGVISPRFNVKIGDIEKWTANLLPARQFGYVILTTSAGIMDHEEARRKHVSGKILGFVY
# Chain of Small ribosomal subunit protein eS4A (P0CX35 whole entry): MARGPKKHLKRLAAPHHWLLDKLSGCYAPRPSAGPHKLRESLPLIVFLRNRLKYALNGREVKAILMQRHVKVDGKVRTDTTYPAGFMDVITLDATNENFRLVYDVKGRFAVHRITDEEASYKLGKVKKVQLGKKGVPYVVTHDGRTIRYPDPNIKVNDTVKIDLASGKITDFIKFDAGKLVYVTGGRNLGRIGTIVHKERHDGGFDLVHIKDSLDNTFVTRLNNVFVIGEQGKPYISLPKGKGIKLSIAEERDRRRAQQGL
substance,measurement,setting,value
"Small ribosomal subunit protein uS11A, P06367",listed as a hit,[1],yes
"Small ribosomal subunit protein eS24A, P0CX31",listed as a hit,[2],yes
"Small ribosomal subunit protein eS4A, P0CX35",listed as a hit,[3],yes
"Small ribosomal subunit protein uS8A, P0C0W1",listed as a hit,[4],yes
